Rows were chosen to be rich in hits. Some 1.6% of all compounds tested hit in one or more screens of this group.
PME-1 inh – blocks human protein phosphatase methylesterase 1; Q9Y570; recombinant PME-1, FP-Rh probe fluorescence polarization; inhibition, % at 5.9 µM; 320,000 tested, 0.53% active;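 active = inhibition above the campaign mean of all compounds plus 3 SD, cut at about 26% in these data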;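 also: competitive labeling of PME-1 active site by serine hydrolase directed probe; 0% = PME-1 with DMSO and 100% = wells lacking PME-1 enzyme; inhibitors block probe labeling so polarization falls and inhibition rises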
LYPLA1 counter – blocks human lysophospholipase 1, a PME1 counter-screen; O75608; recombinant LYPLA1, FP-Rh probe fluorescence polarization; inhibition, % at 5.9 µM; 320,000 tested, 0.16% active;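 active = inhibition above the mean of all tested compounds plus 3 SD, set per campaign, cut at about 14% in these data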;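 also: inhibitors block serine hydrolase probe labeling of LYPLA1 so polarization falls; 0% = enzyme with DMSO and 100% = wells lacking LYPLA1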
MEX-5 binding – C. elegans MEX-5 TCR-2 RNA binding activity; activity score (negative = inhibition of binding), % at 10 µM; 300,000 tested, 0.38% active; AID 1832; MEX-5/FITC-TCR2 RNA binding, fluorescence polarization; active compounds read low;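 active = inhibition past about -25% in most replicates, and total fluorescence under double the plate's negative control median, limit read from the data; inconclusive = replicates evenly split on the limit, or fluorescence at least double controls; inactive = too little inhibition in most replicates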;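 also: 0% = DMSO and -100% = 5 µM competing unlabeled TCR2 RNA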
Target sequence (Q9XUB2 whole entry, looked up): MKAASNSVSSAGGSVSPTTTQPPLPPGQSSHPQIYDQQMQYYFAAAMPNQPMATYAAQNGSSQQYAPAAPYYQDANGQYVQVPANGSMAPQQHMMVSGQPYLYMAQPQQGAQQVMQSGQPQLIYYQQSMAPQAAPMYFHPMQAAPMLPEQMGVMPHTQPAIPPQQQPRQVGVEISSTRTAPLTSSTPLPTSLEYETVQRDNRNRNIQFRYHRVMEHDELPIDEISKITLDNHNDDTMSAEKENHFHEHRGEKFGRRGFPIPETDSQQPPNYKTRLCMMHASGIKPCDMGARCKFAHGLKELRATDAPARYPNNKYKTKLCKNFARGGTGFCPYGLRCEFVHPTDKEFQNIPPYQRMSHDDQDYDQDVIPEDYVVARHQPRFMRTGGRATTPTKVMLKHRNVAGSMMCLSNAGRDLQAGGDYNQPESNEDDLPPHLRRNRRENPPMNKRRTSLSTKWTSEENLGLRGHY
Fam108B inh – blocks mouse Fam108B hydrolase in RBBP9 counter-screen; recombinant Fam108B, FP-Rh probe fluorescence polarization; inhibition, % at 9.51 µM; 300,000 tested, 0.33% active; AID 1947;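 active = inhibition above the screen mean inhibition plus 3 SD, computed separately per campaign, cut at about 18% in these data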;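 also: inhibitors lower polarization as less probe binds the enzyme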
LYPLA2 inh – blocks human lysophospholipase 2, a PME1 counter-screen; O95372; recombinant LYPLA2, FP-Rh probe fluorescence polarization; inhibition, % at 5.9 µM; 320,000 tested, 0.38% active;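 active = inhibition above the screen-wide mean plus 3 SD, limit set per campaign, cut at about 26% in these data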;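 also: 0% = LYPLA2 with DMSO and 100% = wells lacking LYPLA2 enzyme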
Target sequence (O95372 whole entry, looked up): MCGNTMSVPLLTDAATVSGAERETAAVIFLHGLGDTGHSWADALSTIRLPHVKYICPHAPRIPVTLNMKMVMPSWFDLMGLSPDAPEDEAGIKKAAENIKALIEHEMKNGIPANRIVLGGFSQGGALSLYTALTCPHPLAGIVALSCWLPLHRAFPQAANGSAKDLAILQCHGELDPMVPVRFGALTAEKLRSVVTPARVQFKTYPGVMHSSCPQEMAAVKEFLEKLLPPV
PREPL inh – inhibits the human prolyl oligopeptidase-like enzyme | Q4J6C6 | AID 2751 | 320,000 tested, 0.68% active | inhibition, % at 5.96 µM | recombinant PREPL, fluorescence polarization activity-based probe; in the data active = inhibition above about 43%;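 also: 0% = enzyme with DMSO and 100% = wells lacking enzyme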
Starred values were filed as active, the others as inactive; ? = inconclusive; nt = no result shown.

SMILES	PME-1 inh	LYPLA1 counter	MEX-5 binding	Fam108B inh	LYPLA2 inh	PREPL inh
O=C(c1ccccc1)c1ccc(C(=O)N2CCOCC2)cc1	0.8	-4.7	1.5	0.8	3.3	22.8
COc1ccc(NCc2nc3ccccc3n2CCOc2ccccc2)cc1	14.8	-3.0	2.9	3.7	3.9	39.8
CN(C)c1ccc2nc3ccc(=[N+](C)C)cc-3sc2c1	4.3	-1.0	-32.8*	-2.6	-4.8	20.7
CN1CCc2c(sc3c2C(=O)NC(c2ccco2)N3)C1 (stereo not drawn)	-2.4	-0.6	-5.5	-1.6	-2.3	0.5
Cc1cc2nc3ccc(=[N+](C)C)cc-3sc2cc1N	nt	nt	-47.9*	nt	nt	nt
CCOC(=O)c1sc(Nc2nc3cc4c(cc3s2)OCO4)cc1C	60.9*	-11.5	-1.0	4.3	-0.3	24.2
COc1ccc(/C=N/Nc2cc(C)nc(-n3nc(C)cc3C)n2)c(OC)c1	54.3*	1.7	-0.4	2.4	1.2	19.0
O=S(=O)([N-]c1nc2ccccc2nc1-[n+]1ccc(CCCc2ccccc2)cc1)c1cccs1	11.5	-1.0	-28.9*	-1.2	-0.2	14.5
CCn1c2ccccc2c(=O)c2ccccc21	-1.2	-1.1	-28.1*	-2.9	3.4	13.4
Cn1ncc2c(NNC(=O)Cc3ccccc3)ncnc21	-2.6	-1.1	-34.7*	-1.5	-3.8	-7.0
COC(=O)CCC(=O)OC1(C)C(=O)C2=CN(Cc3ccco3)C(c3ccc(OC)cc3)=CC2=C(Br)C1=O (stereo not drawn)	-0.2	-9.1	-37.1*	5.8	-8.2	7.7
O=C(N/N=C/c1c[nH]c2ccccc12)c1ccc([N+](=O)[O-])cc1Cl	26.4*	2.2	0.3	14.7	6.5	20.1
O=C(CN1CCN(c2nc(-c3ccccc3)cs2)CC1)Nc1ccc2c(c1)OCO2	-1.3	-0.4	-2.3	2.9	-0.8	48.2*
O=c1[nH]c2c(s1)C=Nc1ccccc1N2	8.5	0.6	-72.3*	6.1	4.7	15.8
Cc1nc(S/C(=C/c2ccc(OCc3ccc(C(=O)O)cc3)cc2)C(=O)O)n[nH]1	-7.5	3.0	-68.9*	-2.1	11.6	10.8
CCN1CCN(c2ccc(NC(=O)c3ccc(Br)o3)cc2)CC1	nt	nt	-1.7	nt	nt	nt
CCOC(=O)c1[nH]c2ccc(Cl)cc2c1NC(=O)/C=C/c1ccc2c(c1)OCO2	-5.1	0.3	-1.1	-1.4	0.4	-9.8
Cc1ccc(C)c(-n2c3nc(=O)n(C)c(=O)c-3cc3ccccc32)c1	-6.1	-1.0	-0.7	-0.8	7.9	8.4
C=CCn1c(SCC)nc(O)cc1=O	-3.2	3.2	-2.6	1.1	2.4	2.0
Cc1c(C(=O)c2ccc(Br)cc2)c(=O)n(C)c(=O)n1C	-6.8	2.4	-0.6	-4.1	5.0	-7.6
Cc1ccc(C)c(OCC(O)CN2CCN(CCN3C(=O)c4cccc5cccc(c45)C3=O)CC2)c1 (stereo not drawn)	-2.6	-0.2	-0.6	-1.4	53.5*	-8.0
O=C(Cn1cnc2ccccc2c1=O)OCC(=O)c1ccc2c(c1)OCCO2	-1.2	1.3	2.2	-2.5	4.7	-3.9
O=C(Nc1cc(=O)[nH]c2ncnn12)c1ccc(Cl)cc1Cl	-6.8	-4.5	?	-6.6	-2.4	6.9
CCOC(=O)/C=c1\s/c(=C\c2ccc3cc(OC)ccc3c2)c(=O)n1CC(=O)NCC1CCCO1 (stereo not drawn)	-6.4	-1.1	-47.1*	-8.7	-3.7	0.8
Oc1[nH]c2ccccc2c1N=Nc1ccc(F)cc1	1.0	-5.0	-61.6*	-3.8	-10.7	13.6
SMILES	PME-1 inh	LYPLA1 counter	MEX-5 binding	Fam108B inh	LYPLA2 inh	PREPL inh
CCN(CC)c1ccc(/C=N/NC(=O)Cc2nnc(NC(=O)Nc3ccccc3)s2)cc1	37.4*	-24.6	-0.5	47.4*	-13.6	20.1
O=C(C1=C[C@H](c2ccc3c(c2)OCO3)C[C@H](OCCCCO)O1)N1CCN(Cc2ccc3c(c2)OCO3)CC1	-1.1	-1.8	0.0	2.6	7.9	25.5
CCOC(=O)c1cnc2ccc(C(=O)OC)cc2c1Nc1ccc(C(=O)O)cc1	0.9	-2.1	0.4	0.9	0.9	-2.5
CC(C)N1CC(COc2ccccc2Cl)OC1=O (stereo not drawn)	0.4	0.1	nt	-1.4	-1.8	-2.1
CC(=O)Nc1ccc(S(=O)(=O)NCCC(=O)Nc2ncccc2C)cc1	-1.9	-2.3	-0.8	0.7	0.8	-1.1
COc1ccc(C(=O)NCCc2c[nH]c3ccccc23)cc1S(=O)(=O)N1CCCCC1C (stereo not drawn)	-0.2	-3.7	nt	nt	-6.9	11.1
Cc1cccc(NC(=O)N2C3CCCC2CC(NC(=O)C2CC2)C3)c1 (stereo not drawn)	-2.7	1.4	-0.8	0.7	1.8	9.0
CCOC(=O)C1=C(O)/C(=C/c2cn(CC(=O)N3CCCC3)c3ccccc23)SC1=Nc1ccccc1	nt	nt	-46.5*	nt	nt	nt
COc1ccc2nc3cccc(OC)c3nc2c1	-2.7	0.2	0.8	8.0	4.5	3.6
O=C(O)c1c2c(nc3ccccc13)/C(=C/c1ccc(O)cc1)CC2	-2.8	-4.2	-29.5*	3.5	2.8	6.4
C=CCN1C(=O)S/C(=C\c2ccc(N3CCOCC3)cc2C)C1=O	3.7	-2.0	-29.1*	1.5	1.6	9.7
CCOn1c(=O)c(-c2cc3ccccc3o2)[n+]([O-])c2ccccc21	8.4	-2.3	-42.8*	1.7	-3.0	0.7
COc1ccc(C2=CC3=C(Br)C(=O)C(C)(OC(=O)c4ccco4)C(=O)C3=CO2)cc1 (stereo not drawn)	-3.2	-4.0	-47.5*	9.8	-1.2	1.1
COc1ccc(C2CC(c3ccc(OC)c(OC)c3)=NN2S(C)(=O)=O)cc1 (stereo not drawn)	32.9*	-2.9	-0.7	-3.9	4.0	7.2
Cc1cc(C)nc(N/N=C/C2=C(N3CCOCC3)C(=C\c3ccc(Cl)cc3)/CC2)n1	3.3	-1.5	-1.5	5.5	-6.9	11.2
COc1ccc(C(=O)/C=C/Nc2ccc([N+](=O)[O-])cc2C)cc1OC	-2.8	-3.1	-43.3*	-0.6	-4.5	8.5
CN(C)S(=O)(=O)c1ccc(-c2csc(N/N=C/c3ccco3)n2)cc1	16.1	-0.3	1.8	9.6	9.9	0.9
Nc1ccc2oc(-c3cc(Br)ccc3Cl)nc2c1	27.6*	4.2	1.9	4.9	-1.1	6.1
CCCNc1nc(C)nc2c1cnn2CCc1ccccc1	3.2	1.4	-1.3	-0.9	2.4	-6.1
COc1ccc(/C=N/NC(=S)Nc2ccccc2[N+](=O)[O-])cc1O	34.8*	-1.5	1.8	15.7	0.8	14.7
CC(=O)n1cc([C@H]2C=C(C(=O)Nc3ccccc3)O[C@@H](OCCCCO)C2)c2ccccc21	-1.7	-6.7	1.5	-2.6	-3.4	6.3
